RORgamma inh – blocks mouse ROR gamma transcriptional activity | Potency, µM (highest dose often 53.6 µM), for inactives: at the highest dose activity change, negative = inhibition, usual class: inhibitors | Drosophila S2 Gal4-RORgamma UAS-luciferase reporter, 20 h | P51450 | 5.4% of 310,000 active | AID 2551; further: potency means the concentration at half of the fitted maximal effect; nearly all actives have a fitted effect of over 60% in size
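Stably transfected Drosophila Schneider cells are the test system, with ROR gamma fused to Gal4 and luciferase under UAS control; luminescence is read after 20 hr of 700 uM copper sulfate induction at ambient temperature.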
FBPA coupling cs – inhibits coupling enzyme system, counter-screen for aldolase hits. coupling enzyme system counterscreen, AmpLite Red fluorescence. activity change, negative = inhibition, % at 58.2 µM, hits read low. 0.67% of 290,000 active; in the data active means activity change below about -30%
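Counterscreen of the coupled detection system alone, without aldolase: glyceraldehyde-3-phosphate coupling enzymes plus AmpLite Red readout. Compounds at 57.5 uM final, 10 min RT preincubation, 20 min RT reaction, fluorescence 525/598 nm.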
TrxR1 inh – rat TrxR1 inhibition | Potency, µM (titrated, usually from 114 µM), for the others: at the top dose activity change, negative = inhibition, usual class: inhibitors | recombinant rTrxR1, NADPH fluorescence consumption, selenite substrate | 1% of 390,000 active | O89049 | AID 588453; further: potency means the concentration at half of the fitted maximal effect; nearly all actives have a fitted effect of over 65% in size
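Rat TrxR1 (90 nM in the dispensed reagent) was pre-reduced with 400 uM NADPH for 5 min at room temperature, then incubated with compound for 15 min. After 400 uM selenite was added, NADPH fluorescence (Ex 340/Em 450 nm) was followed for 8 min.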
VP16 counter – Gal4-VP16 reporter inhibition counter-screen | Drosophila S2 Gal4-VP16 UAS-luciferase, luminescence, 20 h | Potency, µM (highest dose often 53.6 µM), for the others: at the highest dose activity, negative = inhibition, usual class: inhibitors | 3.5% of 310,000 active | AID 2546;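 further: Gal4-VP16 expression switched on by copper sulfate through the metallothionein promoter; potency means the concentration at half of the fitted maximal effect; nearly all actives have a fitted effect of over 50% in size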
TrxR1 substrate – rat thioredoxin reductase 1 substrate activity. 0.01% of 390,000 active. purified TrxR1 substrate turnover, NADPH consumption readout. Potency, µM (series often up to 114 µM), for inactives: top-dose activity change, negative = substrate turnover. O89049; further: potency means the concentration at half of the fitted maximal effect; nearly all actives have a fitted effect of over 50% in size
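Rat TrxR1, dispensed at 90 nM, was prereduced with 400 uM NADPH (final) for 5 min at ~22 deg C, then incubated with compound 15 min before 400 uM selenite. A first-read NADPH fluorescence drop versus no-compound background flagged substrates.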
GALK inhibitor – galactokinase (human) inhibition. P51570. Purified GALK, Kinase-Glo residual ATP luminescence. Potency, µM (series often up to 57.5 µM), without a hit: at the top dose activity change, negative = inhibition, most hits filed as inhibitors. 0.007% of 270,000 active. AID 1868; further: potency means the concentration at half of the fitted maximal effect
Target sequence (P51570 whole entry, looked up): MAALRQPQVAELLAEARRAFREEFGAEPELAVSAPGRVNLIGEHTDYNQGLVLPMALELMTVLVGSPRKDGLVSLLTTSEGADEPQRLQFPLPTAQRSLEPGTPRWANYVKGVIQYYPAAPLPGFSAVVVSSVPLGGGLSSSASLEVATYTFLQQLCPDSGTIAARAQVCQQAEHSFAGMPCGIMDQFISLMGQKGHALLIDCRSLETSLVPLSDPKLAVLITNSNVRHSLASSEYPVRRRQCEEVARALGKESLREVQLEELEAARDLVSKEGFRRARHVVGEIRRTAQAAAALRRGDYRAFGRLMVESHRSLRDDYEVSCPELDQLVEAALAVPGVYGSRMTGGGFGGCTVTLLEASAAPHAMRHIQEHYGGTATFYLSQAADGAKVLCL
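Human GALK (5 nM) with 35 uM ATP and 100 uM galactose in 20 mM HEPES pH 8.0, 5 mM MgCl2, 60 mM NaCl, 1 mM DTT, 0.01% BSA. After 1 h at room temperature, leftover ATP was read by Kinase-Glo Plus luminescence.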
The depositor's hits bear a star; [ ] = dose if it differs, or a comment. Shown are actives, neighbours in structure and some others; about 5.9% of the full set was active somewhere. Unless noted, the call rests on the fitted dose curve; in most records, active means well fitted curve in the direction sought with a large enough effect; inconclusive means small, poorly fitted or top-dose-only effect, or another doubt; inactive means no such curve, though single readings can be large; an effect the other way counts as inactive or inconclusive. On the % scale 0 is the no-effect control and ±100 the full control effect.

Results for Cc1ccc(/C=C2\SC(=S)N(CCCC(=O)NNC(=O)c3ccccc3O)C2=O)cc1 ?
RORgamma inh: 1.58µM*; FBPA coupling cs: -0.6; TrxR1 inh: 16.5%; VP16 counter: 2.82µM*; TrxR1 substrate: -1.2%

What do the screens show for `COc1ccccc1-c1cnn2c(NC3CCCC3)cc(C)nc12`?
RORgamma inh: 10µM*; FBPA coupling cs: -0.9; TrxR1 inh: 9.2%; VP16 counter: inconclusive; TrxR1 substrate: 14.6%

What do the screens show for `CC[C@]1(c2ccccc2)C(=O)N(C(=O)OC)N1C(=O)OC`?
RORgamma inh: -26.5%; FBPA coupling cs: -1.1; TrxR1 inh: inconclusive; VP16 counter: -3.2%; TrxR1 substrate: 2.8%

What do the screens show for `CCOC(=O)N1C(=O)[C@](c2ccc(Cl)cc2)(C(C)C)N1C(=O)OCC`?
RORgamma inh: -37.2%; FBPA coupling cs: -1.2; TrxR1 inh: 44.7µM*; VP16 counter: -16.0%; TrxR1 substrate: -6.9%

How did CC(O)CNCCNCc1c(OCc2ccccc2)ccc2ccccc12 (stereo not drawn) do in these assays?
RORgamma inh: inconclusive; FBPA coupling cs: 0.1; TrxR1 inh: 9.1%; VP16 counter: 22.4µM*; TrxR1 substrate: -4.3%; GALK inhibitor: 0.0%

How did COc1ccc(N2CCN(C(=O)CCC(=O)N3CC(C)Oc4ccccc43)CC2)cc1 (stereo not drawn) do in these assays?
RORgamma inh: 24.0%; FBPA coupling cs: 2.9; TrxR1 inh: 12.2%[57.1 µM]; VP16 counter: 4.7%; TrxR1 substrate: 11.5%[57.1 µM]

How did Cc1noc(C)c1S(=O)(=O)N(C)C[C@H]1Oc2c(NC(=O)NC3CCCCC3)cccc2C(=O)N([C@H](C)CO)C[C@@H]1C do in these assays?
TrxR1 inh: -12.7%[57.1 µM]; TrxR1 substrate: 0.5%[57.1 µM]

Results for CCc1ccc(-c2cc(C(=O)N/N=C/c3c[nH]c4ccccc34)[nH]n2)cc1 ?
RORgamma inh: 11.2µM*; FBPA coupling cs: -1.8; TrxR1 inh: 18.9%; VP16 counter: 12.6µM*; TrxR1 substrate: -0.3%; GALK inhibitor: 8.0%

Results for COc1nc(OC)nc(N2CCC(C(=O)NCc3ccc(F)cc3)CC2)n1 ?
RORgamma inh: 6.3%; FBPA coupling cs: -0.2; TrxR1 inh: 26.3%; VP16 counter: -3.7%; TrxR1 substrate: 9.9%; GALK inhibitor: 0.8%

Results for COC(=O)c1c(C)sc(-c2c(-c3ccc(OC)c(F)c3)[nH]c3c2c(=O)n(C)c(=O)n3C)c1O ?
TrxR1 inh: 2.3%; TrxR1 substrate: 0.9%

What do the screens show for `O=C(N/N=C\c1c(O)ccc2ccccc12)c1ccc(S(=O)(=O)N2CCCCC2)cc1`?
RORgamma inh: 2.51µM*; FBPA coupling cs: -2.8; TrxR1 inh: -0.9%[57.1 µM]; VP16 counter: 3.98µM*; TrxR1 substrate: 6.7%[57.1 µM]; GALK inhibitor: 1.7%

How did COc1ccc(C(=O)NCCS(=O)(=O)NCc2ccc(C)cc2)cc1 do in these assays?
TrxR1 inh: 9.2%[57.1 µM]; TrxR1 substrate: 4.7%[57.1 µM]

How did CC(NC(=S)Nc1cccc(C(F)(F)F)c1)C(C)(C)C (stereo not drawn) do in these assays?
RORgamma inh: 3.16µM*; FBPA coupling cs: -3.9; TrxR1 inh: -12.6%; VP16 counter: 10µM*; TrxR1 substrate: -16.9%; GALK inhibitor: 2.8%

What do the screens show for `O=C(NCc1ccco1)c1ccc2ccccc2c1`?
RORgamma inh: inconclusive; FBPA coupling cs: 0.9; TrxR1 inh: -4.4%; VP16 counter: 10µM*; TrxR1 substrate: 6.5%; GALK inhibitor: -0.3%

How did COc1ccc(OC)c(NC(=O)c2ccc3c(=O)n(CCc4ccccc4)c(=S)[nH]c3c2)c1 do in these assays?
RORgamma inh: 0.794µM*; FBPA coupling cs: -2.0; TrxR1 inh: -6.9%; VP16 counter: 0.891µM*; TrxR1 substrate: -10.5%; GALK inhibitor: 0.7%

Results for CCSc1ncc(Cl)c(C(=O)Nc2ccccc2F)n1 ?
RORgamma inh: 6.5%; FBPA coupling cs: 2.9; TrxR1 inh: 21.6%[57.1 µM]; VP16 counter: 1.6%; TrxR1 substrate: -11.5%; GALK inhibitor: 1.1%

How did COc1ccc(/C=N/Nc2ccc(C(=O)O)cc2)cc1Br do in these assays?
RORgamma inh: 39.8µM*; FBPA coupling cs: 6.5; TrxR1 inh: -8.1%[57.1 µM]; VP16 counter: 0.9%; TrxR1 substrate: -4.1%[57.1 µM]; GALK inhibitor: -3.0%

What do the screens show for `Cc1cccc(Cn2c(-c3cccc(Br)c3)nc3ccccc32)c1`?
TrxR1 inh: 5.5%[57.1 µM]; TrxR1 substrate: -4.3%[57.1 µM]

Results for NC(N)=NS(=O)(=O)c1ccc(NC(=S)NC(=O)c2ccccc2)cc1 ?
RORgamma inh: 2.7%; FBPA coupling cs: 1.2; TrxR1 inh: 50.1µM*; VP16 counter: 11.2%; TrxR1 substrate: -11.2%

How did COc1ccc(NC(=S)NNC(=O)COc2ccc(Cl)cc2Cl)cc1 do in these assays?
RORgamma inh: inconclusive; FBPA coupling cs: 1.1; TrxR1 inh: inconclusive; VP16 counter: -7.2%; TrxR1 substrate: -14.8%; GALK inhibitor: -2.1%

Results for CCCN1C(=O)c2[nH]nc(-c3ccccc3O)c2C1c1ccc(OCc2ccccc2)c(OC)c1 (stereo not drawn) ?
TrxR1 inh: 7.1%; TrxR1 substrate: -2.2%

Results for Fc1ccc(NC(=S)NCc2cccs2)cc1 ?
RORgamma inh: 11.2µM*; FBPA coupling cs: 0.5; TrxR1 inh: -1.2%; VP16 counter: 28.2µM*; TrxR1 substrate: 0.2%; GALK inhibitor: -2.1%

Results for COc1ccccc1-c1cncnc1NCc1ccccc1 ?
RORgamma inh: 1.0%; FBPA coupling cs: 5.4; VP16 counter: -12.9%

Results for CCCOc1ccc(N2C(=O)CC(SCCc3nc4ccccc4[nH]3)C2=O)cc1 (stereo not drawn) ?
RORgamma inh: -3.3%; FBPA coupling cs: -2.6; TrxR1 inh: 7.0%; VP16 counter: -19.3%; TrxR1 substrate: -7.2%; GALK inhibitor: -1.5%

How did Cc1ccc(NC(=O)c2cc(S(=O)(=O)NC3CCCCCC3)ccc2F)cc1F do in these assays?
TrxR1 inh: 12.1%[57.1 µM]; TrxR1 substrate: -8.0%[57.1 µM]

What do the screens show for `COc1cc(C(=O)Nc2c(-c3ccccn3)c(=O)c3ccccc3n2C)cc(OC)c1OC`?
RORgamma inh: -3.3%; FBPA coupling cs: -0.9; VP16 counter: -7.2%; GALK inhibitor: 0.4%

Compound activity as filed in PubChem BioAssay.
